# Laboratory results from PubChem BioAssay AID602329 (Broad Institute, 2012).
# The campaign covered roughly 360,000 compounds. About 510 (0.14%) were called active. Shown is part of a subset that was picked to be rich in actives. A number with no mark means an inactive call.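 Rule for the calls: active = mean normalized replicate activity at least 40 and at least half of replicates scoring 40 or more; inconclusive = only one of the two criteria met; inactive = mean below 40 and under half of replicates reaching 40.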
# Molecular target: DNA repair and recombination protein RAD54-like (Homo sapiens) (UniProt Q92698)
# Sequence (Q92698 whole entry, looked up): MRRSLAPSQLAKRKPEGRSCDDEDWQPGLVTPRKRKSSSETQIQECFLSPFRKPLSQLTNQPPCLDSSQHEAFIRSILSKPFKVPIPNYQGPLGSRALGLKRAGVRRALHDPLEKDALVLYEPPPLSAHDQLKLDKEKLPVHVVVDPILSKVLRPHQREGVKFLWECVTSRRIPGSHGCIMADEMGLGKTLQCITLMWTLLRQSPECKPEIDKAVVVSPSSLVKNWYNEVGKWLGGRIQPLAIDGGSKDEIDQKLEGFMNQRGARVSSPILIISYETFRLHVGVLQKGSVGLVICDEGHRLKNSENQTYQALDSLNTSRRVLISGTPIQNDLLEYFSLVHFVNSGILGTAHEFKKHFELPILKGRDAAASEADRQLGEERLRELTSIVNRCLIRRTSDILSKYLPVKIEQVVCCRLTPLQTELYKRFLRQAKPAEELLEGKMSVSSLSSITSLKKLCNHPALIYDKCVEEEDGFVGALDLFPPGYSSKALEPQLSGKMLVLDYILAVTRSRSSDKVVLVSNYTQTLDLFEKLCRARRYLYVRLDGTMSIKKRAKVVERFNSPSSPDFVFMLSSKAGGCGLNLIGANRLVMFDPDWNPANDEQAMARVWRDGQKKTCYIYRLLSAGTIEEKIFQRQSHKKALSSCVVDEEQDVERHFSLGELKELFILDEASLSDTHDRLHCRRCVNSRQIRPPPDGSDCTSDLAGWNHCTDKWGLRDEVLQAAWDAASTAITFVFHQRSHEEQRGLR
# Test: RAD54 Holliday junction migration blockers – biochemical, fluorescence, single point, primary screen (AID 602329);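 note: 0% = median of neutral control wells and 100% = median of positive control wells; inhibitors cause a drop in the FAM fluorescence signal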
# Conditions: RAD54 Holliday junction branch migration, FAM/BHQ fluorescence; at 10.4 µM; active compounds read high
row,Compound,inhibition
1,C[C@@H]1CN([C@@H](C)CO)C(=O)c2cc(NC(=O)Nc3ccc(C(F)(F)F)cc3)ccc2O[C@@H](C)CCCCO[C@H]1CN(C)C(=O)CCCN(C)C,25%
2,Cc1cccn2c(=O)c3cc(C#N)c(=NC(=O)c4cccnc4)n(CC4CCCO4)c3nc12 (stereo not given),-4.7%
3,CC1CCN(CCCn2c(SCC(=O)NC3CCCC3)nc3ccccc3c2=O)CC1,-8.12%
4,CCC(=O)N1C[C@@H](C)[C@@H](OC)CN(C)C(=O)c2ccc(NC(=O)c3ccccc3)cc2OC[C@H]1C,-5.42%
5,CN1c2ccc(-c3ccccc3)cc2[C@@H]2[C@@H](CCN2C(=O)c2ccccc2F)[C@@H]1CO,4.56%
6,CO[C@@H]1CN(C)C(=O)c2ccc(NC(=O)C3CCCC3)cc2OC[C@H](C)NC[C@@H]1C,4.25%
7,CCCC#Cc1cnc2c(c1)C(=O)N([C@H](C)CO)C[C@@H](C)[C@@H](CN(C)C(=O)Nc1ccccc1F)O2,-0.939%
8,O=C(CC1CC1)Nc1ccc2c(c1)[C@@H]1C[C@@H](CC(=O)NC3CCCCC3)O[C@H](CO)[C@@H]1O2,-1.82%
9,COc1cccc(-c2ccc3n(c2=O)C[C@@H]2[C@@H](CO)[C@H](C(=O)N4CCCCC4)N[C@H]32)c1,-5.16%
10,CC(C)n1cnc2c(NCc3ccccc3)cc(OCC3CCN(C)CC3)cc21,78.7% (active)
11,COc1ccc(S(=O)(=O)N(C)C[C@@H]2OCCCC[C@@H](C)Oc3ccc(NC(=O)CCCN(C)C)cc3C(=O)N([C@@H](C)CO)C[C@@H]2C)cc1,-3.63%
12,COc1ccc(C(=O)Nc2ccc3c(c2)OC[C@H](C)N(C(C)=O)C[C@@H](C)[C@H](OC)CN(C)C3=O)cc1,-4.9%
13,O=c1oc2c(CN3CCCCC3)c(O)ccc2c2c1CCCCC2,3.11%
14,NC(N)=Nc1nc(-c2ccccc2)c2cc(Cl)ccc2n1,58.9% (active)
15,CN1c2ccc(-c3cccc(C#N)c3)cc2[C@@H]2[C@@H](CCN2C(=O)NC2CCCCC2)[C@@H]1CO,-3.76%
16,C[C@@H](NC(=O)C[C@H]1CC[C@H](NS(=O)(=O)c2cccc(F)c2)[C@H](CO)O1)c1ccccc1,0.335%
17,O=C1CCN(CCCc2ccccc2)CCN1CCO,-1.44%
18,CC(C)NC(=O)Nc1ccc2c(c1)C(=O)N([C@@H](C)CO)C[C@@H](C)[C@H](CN(C)C(=O)NC1CCCCC1)O2,-6.48%
19,C[C@H](CO)N1C[C@H](C)[C@H](CN(C)C)Oc2ncc(-c3ccncc3)cc2C1=O,8.42%
20,C[C@@H]1CN([C@H](C)CO)C(=O)c2cccc(NS(=O)(=O)c3ccc(Cl)cc3)c2O[C@@H]1CN(C)Cc1ccc(Cl)c(Cl)c1,-2.03%
21,COCc1cn(CC[C@@H]2CC[C@@H](NC(=O)Nc3ccc(C(F)(F)F)cc3)[C@H](CO)O2)nn1,-5.23%
22,COc1ccc(S(=O)(=O)Nc2ccc3c(c2)CC(=O)N([C@H](C)CO)C[C@@H](C)[C@@H](CN(C)S(=O)(=O)c2ccc(F)cc2)O3)cc1,-1.32%
23,CC(C)NC(=O)Nc1ccc2c(c1)C(=O)N(C)[C@H]1CC[C@H](CC(=O)NCc3ccc(F)cc3)O[C@H]1CO2,7.11%

row,Compound,inhibition
1,COc1cccc(C(=O)Nc2ccc3c(c2)C(=O)N(C)[C@@H]2CC[C@@H](CC(=O)NCCCN4CCOCC4)O[C@@H]2CO3)c1,8.84%
2,COc1cccc(C#Cc2ccc([C@H]3[C@@H](CO)N(C(=O)c4ccccn4)[C@H]3C#N)cc2)c1,-3.06%
3,CC(=O)N(C)C[C@H]1Oc2cc(C#Cc3ccccc3F)ccc2S(=O)(=O)N([C@H](C)CO)C[C@@H]1C,2%
4,C#Cc1ccc([C@H]2C=C(C(=O)O)O[C@@H](OCC)[C@@H]2CCCO)cc1,-9.94%
5,CCC(=O)N(C)C[C@H]1Oc2ncc(-c3ccc(C)cc3)cc2C(=O)N([C@@H](C)CO)C[C@@H]1C,12%
6,CO[C@H]1CN(C)C(=O)c2ccc(NC(=O)C3CCOCC3)cc2OC[C@H](C)NC[C@H]1C,-0.243%
7,O=C1c2ccccc2C(=O)c2c1cccc2N1CCN(CCO)CC1,84.2% (active)
8,CO[C@H]1CN(C)C(=O)c2cc(NC(=O)C3CCC3)ccc2OC[C@H](C)N(Cc2nccs2)C[C@H]1C,2.2%
9,COc1cccc2sc3cc(NCC[C@@H]4CCCN4C)ccc3c(=O)c12,94% (active)
10,COc1cccc(NC(=O)N(C)C[C@H]2Oc3cc(/C=C/c4ccccc4)ccc3S(=O)(=O)N([C@H](C)CO)C[C@@H]2C)c1,-2.16%
11,CN1C(=O)c2cc(NS(=O)(=O)c3ccc(Cl)cc3)ccc2OC[C@@H]2O[C@H](CC(=O)O)CC[C@@H]21,-1.23%
12,CO[C@H]1CC[C@H]2CCOc3c(C#N)cccc3C(=O)N(C)CC3(CCCCC3)CC(=O)N(C)C[C@@H]1O2,-12.8%
13,CCCC#Cc1ccc([C@@H]2[C@H](CO)N3CCCCN(S(=O)(=O)c4ccccc4F)C[C@@H]23)cc1,6.77%
14,CCN(CC)CCCNC(=O)c1cc2c(=O)[nH]c3ccc(C)cc3c2s1,51.5% (active)
15,COCC#Cc1cnc2c(c1)C(=O)N([C@H](C)CO)C[C@H](C)[C@H](CN(C)C(=O)Nc1cc(F)ccc1F)O2,0.435%
16,COCCCn1c(C(=O)NC2CCCCC2)cc2c(=O)n3cccc(C)c3nc21,-1.16%
17,Cc1noc(C)c1NC(=O)Nc1ccc2c(c1)C(=O)N([C@H](C)CO)C[C@@H](C)[C@@H](CN(C)C(=O)NC(C)C)O2,8.07%
18,C/C=C/c1cnc2c(c1)C(=O)N([C@@H](C)CO)C[C@H](C)[C@H](CN(C)C(=O)CN1CCOCC1)O2,2.37%
19,O=C(C[C@H]1CC[C@@H](NC(=O)c2ccccc2)[C@@H](CO)O1)NCc1ccncn1,-7.18%
20,C/C=C/c1ccc([C@@H]2[C@@H](CO)N(C(=O)CC)[C@H]2CN(C)C(=O)C2CC2)cc1,-7.87%
21,C[N+](C)(CCCCCC[N+](C)(C)CCCN1C(=O)c2cccc3cccc(c23)C1=O)CCCN1C(=O)c2cccc3cccc(c23)C1=O,115% (active)
22,CCN(CC)CCn1c2ccc(Cl)cc2c2nc(C)sc21,63.6% (active)
